# Rows were chosen to be rich in hits. Some 2.3% of all compounds tested hit in one or more screens of this group.
# POLI inh = qHTS for Inhibitors of Polymerase Iota | DNA polymerase iota (Homo sapiens), Q9UNA4 | Pol iota fluorescent replication assay, 10 min | Potency, µM (doses to about 115 µM), for inactives: at the top dose activity, negative = inhibition, actives largely listed as inhibitors | hit rate 1% among 390,000 | AID 588590, 2011
#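 Pol iota at 10 nM preincubated 15 min with compounds at room temperature; reaction started with fluorescent substrate, 50 nM final. Fluorescence read kinetically at 0 and 10 min; buffer-only wells as negative control.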
# WRN helicase inh = qHTS for Inhibitors of WRN Helicase; Bifunctional 3'-5' exonuclease/ATP-dependent helicase WRN (Homo sapiens), Q14191; WRN helicase unwinding, fluorescent forked duplex, kinetic; Potency, µM (top dose mostly 114 µM), inactives show at the top dose activity change, negative = inhibition, actives largely listed as inhibitors; hit rate 0.46% among 360,000; note: % is set by controls: 0 for no effect and ±100 for the full control effect; nearly all actives have a fitted effect of over 55% in size
#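 Screening of the MLSMR collection measured strand separation of a quenched forked DNA duplex (100 nM) by 20 nM WRN with 2 mM ATP, all final. Compounds were preincubated with enzyme 15 min at room temperature.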
# POLB inh = qHTS Assay for Inhibitors of DNA Polymerase Beta; P06746; Pol beta primer extension/strand displacement, fluorescence kinetic; Potency, µM (doses to about 114 µM), for the others: top-dose activity change, negative = inhibition, hits mostly inhibitors; hit rate 1.3% among 340,000; note: % is set by controls: 0 for no effect and ±100 for the full control effect
#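 Values derive from four-parameter Hill fits of normalized kinetic data: reads at 0 and 10 min following addition of 50 nM substrate to 10 nM Pol beta preincubated 15 min with compound.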
# Pol eta inh = qHTS for Inhibitors of Polymerase Eta | recombinant Pol eta, fluorescent DNA replication assay | AID 588591, 2011 | Potency, µM (highest dose often 114 µM), for inactives: at the highest dose activity change, negative = inhibition, usual class: inhibitors | hit rate 1.2% among 390,000 | DNA polymerase eta (Homo sapiens), Q9Y253; note: % is set by controls: 0 for no effect and ±100 for the full control effect
#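 Pol eta at 10 nM preincubated with compounds 15 min at room temperature; reaction started with fluorescent substrate (50 nM final) and read kinetically at 0 and 10 min.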
# Pol kappa inh = qHTS for Inhibitors of Polymerase Kappa. DNA polymerase kappa (Homo sapiens), Q9UBT6. purified Pol kappa, fluorescent DNA synthesis assay, 10 min. Potency, µM (series often up to 107 µM), inactives show at the highest dose activity, negative = inhibition, hits mostly inhibitors. hit rate 0.53% among 400,000; note: % is set by controls: 0 for no effect and ±100 for the full control effect
# Target sequence (Q9UBT6 whole entry, looked up): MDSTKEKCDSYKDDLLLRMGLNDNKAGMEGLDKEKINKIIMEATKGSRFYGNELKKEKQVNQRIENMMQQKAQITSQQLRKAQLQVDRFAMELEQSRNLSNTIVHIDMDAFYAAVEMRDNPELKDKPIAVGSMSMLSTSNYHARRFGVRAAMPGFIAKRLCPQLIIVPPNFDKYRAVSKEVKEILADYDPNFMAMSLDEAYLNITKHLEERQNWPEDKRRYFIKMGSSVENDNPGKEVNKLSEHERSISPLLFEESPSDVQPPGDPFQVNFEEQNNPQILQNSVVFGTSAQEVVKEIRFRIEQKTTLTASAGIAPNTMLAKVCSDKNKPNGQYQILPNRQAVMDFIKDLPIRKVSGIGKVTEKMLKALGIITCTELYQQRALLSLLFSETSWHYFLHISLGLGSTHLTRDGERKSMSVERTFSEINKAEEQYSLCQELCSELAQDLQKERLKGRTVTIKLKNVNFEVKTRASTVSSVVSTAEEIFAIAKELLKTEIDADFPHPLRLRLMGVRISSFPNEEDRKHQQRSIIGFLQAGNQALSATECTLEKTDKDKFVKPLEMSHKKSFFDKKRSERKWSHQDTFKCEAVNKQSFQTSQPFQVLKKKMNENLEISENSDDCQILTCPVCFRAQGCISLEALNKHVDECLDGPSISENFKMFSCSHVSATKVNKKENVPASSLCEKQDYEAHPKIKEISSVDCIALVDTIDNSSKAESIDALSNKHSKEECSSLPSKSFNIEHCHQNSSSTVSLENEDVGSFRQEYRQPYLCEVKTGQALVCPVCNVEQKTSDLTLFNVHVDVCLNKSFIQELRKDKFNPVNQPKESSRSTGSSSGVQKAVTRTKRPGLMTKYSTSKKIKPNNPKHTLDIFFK
#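 Kinetic fluorescence screen: compound preincubated 15 min RT with 10 nM enzyme; 50 nM substrate (final) initiates; reads at 0/10 min.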
# PGK validate = qHTS for inhibitors of Phosphogylcerate Kinase: Hit Validation Screen; Potency, µM (series often up to 57.5 µM), without a hit: at the top dose activity change, negative = inhibition, most hits filed as inhibitors; shares compounds with Pol kappa inh; hit rate 79% among 500; TbPGK coupled GAPDH assay, Kinase-Glo luminescence; note: % is set by controls: 0 for no effect and ±100 for the full control effect; nearly all actives have a fitted effect of over 65% in size
# POLI cherry-pick = qHTS for Inhibitors of Polymerase Iota: Confirmatory Assay for Cherry-picked Compounds; AID 720496, 2013; Pol iota primer extension, TAMRA/BHQ fluorescence; hit rate 77% among 1,500; Potency, µM, actives largely listed as inhibitors; shares compounds with Pol kappa inh
# Active calls of the source: *; ? = inconclusive; . = no result given; [ ] = another dose, or the depositor's remark. Calls come from the whole dose curve; as a rule, active = well fitted curve in the direction sought with a large enough effect; inconclusive = small, poorly fitted or top-dose-only effect, or another doubt; inactive = no such curve, though single readings can be large; an effect the other way counts as inactive or inconclusive. Potency is the fitted concentration of half-maximal effect.
SMILES,POLI inh,WRN helicase inh,POLB inh,Pol eta inh,Pol kappa inh,PGK validate,others
CSc1ccc(/C=C2\C(=N)N3N=C(CC(=O)N4CCOCC4)SC3=NC2=O)cc1,?,-3.6%[57.1 µM],3.2%,-24.5%,?,.,
CCCC[C@H](NC(C)=O)C(=O)N[C@@H](CCC(=O)O)C(=O)N[C@@H](Cc1cnc[nH]1)C(=O)N[C@H](Cc1ccccc1)C(=O)N[C@@H](CCCN=C(N)N)C(=O)N[C@H](Cc1c[nH]c2ccccc12)C(=O)NCC(N)=O,.,.,.,.,15.4%[60.1 µM],.,
Oc1ccc(/C=N/Nc2nccnc2Cl)cc1,-10.3%,-7.7%,-17.6%,-21.7%,-15.8%,9.19µM*,
CN(C)c1ccc(/C=C/c2cccc3cc4ccccc4nc23)cc1,-9.9%,.,.,.,-14.6%,.,
Cc1ccc(NC(=O)CN2C(=O)S/C(=C\c3cccn3-c3cccc(C(=O)O)c3)C2=O)c(C)c1,?,?,10µM*,3.55µM*,?,9.19µM*,
C[C@H]1[C@@H](O)[C@@H](C)\C=C/C=C\C=C/C=C\C=C/C=C\C=C/[C@@H](O[C@H]2O[C@@H](C)[C@@H](O)[C@@H](N)[C@@H]2O)C[C@@H]2O[C@](O)(C[C@@H](O)C[C@@H](O)[C@@H](O)CC[C@@H](O)C[C@@H](O)CC(=O)O[C@H]1C)C[C@@H](O)[C@H]2C(=O)O (stereo in doubt),.,.,.,.,-6.6%[12 µM],.,
CC(C(=O)Nc1ccc(C(=O)O)c(O)c1)N1C(=O)/C(=C\c2ccco2)SC1=S (centres undefined),?,39.8µM*,?,3.16µM*,0.2%,23.1µM*,
CCc1nn2c(=O)cc(COc3cccc(NC(=O)c4ccco4)c3)nc2s1,50.1µM*,-20.8%,?,?,?,.,POLI cherry-pick=?
CC(=O)C1=C(c2ccccc2)NC(=O)NC1c1ccc2c(c1)OCO2 (centres undefined),104.6%,-1.1%,8.6%,10.8%,-5.6%,.,
CN1CCN(c2ccnc(N(C)CCCCCCN)n2)CC1,1.4%,.,.,.,-14.2%,.,
CC(C)C(C(=O)O)N1C(=O)/C(=C/C=C/c2ccco2)SC1=S (centres undefined),1.12µM*,3.55µM*,1.58µM*,0.794µM*,3.16µM*,2.59µM*,
Fc1cccc(/C=N/Nc2nccnc2Cl)c1,7.1%,0.0%,7.4%,-7.5%,-2.7%,16.3µM*,
CCN(CCN(C)Cl)/[N+]([O-])=N/Oc1ccc([N+](=O)[O-])cc1[N+](=O)[O-],?,.,.,.,11.5%,.,
CCOc1ccc(C2CC(=O)c3c([nH]c(C(=O)OC)c3C)C2)cc1OC (centres undefined),13.3%,-16.7%[57.1 µM],?,15.8µM*,0.2%,.,POLI cherry-pick=?
Cc1ccc(NC(=O)/C(=C\c2ccc([N+](=O)[O-])cc2)NC(=O)c2ccccc2)cc1,-14.4%,2.7%,49.8%,-2.6%,5.4%,.,
CN1CCC(=O)N(C(CSc2ccc(Br)cc2)c2ccccc2)CC1 (centres undefined),-15.4%,.,.,.,1.8%,.,
COc1ccc(OC)c(NC(=O)Cn2c(=O)cc(-c3ccccc3)c3c(C)nn(C)c32)c1,-4.4%,.,?,?,0.0%,.,POLI cherry-pick=47.4*
O=C1NC(=Nc2ccc(Cl)cc2)/C(=C/c2ccco2)S1,28.2µM*,-6.7%[11.6 µM],8.91µM*,56.2µM*,?,.,POLI cherry-pick=?
C[N+]1(CC(=O)c2ccc3c(c2)CCCC3)CCOCC1,34.6%,.,.,.,5.8%,.,
O=C(C[N+]1(CC(O)c2ccccc2)CCOCC1)c1ccccc1 (centres undefined),5.7%,.,.,.,-7.6%,.,
N#Cc1c(-c2ccccc2)c(C#N)c2nc3ccccc3n2c1N,15.8µM*,-9.8%[11.6 µM],-8.3%,-6.3%,-34.8%,.,POLI cherry-pick=?
Cc1nn(-c2ccccc2)c(C)c1/C=N/NC(=O)c1cc(-c2ccc(Br)s2)[nH]n1,?,4.7%,-12.3%,-9.4%,5.8%,.,
Cc1ccccc1/C=C\c1nc2ccccc2c(=O)[nH]1,?,?,25.1µM*,?,-3.8%,.,POLI cherry-pick=?
O=C(O)CC/C(=C\c1ccc(N2CCCC2)c([N+](=O)[O-])c1)c1nc2ccccc2s1,?,?,-8.0%,56.2µM*,?,.,POLI cherry-pick=75.2*
O=C(N/N=C/c1ccc([N+](=O)[O-])o1)c1cc2ccccc2o1,?,-10.0%,?,?,?,.,
SMILES,POLI inh,WRN helicase inh,POLB inh,Pol eta inh,Pol kappa inh,PGK validate,others
O=C(Cc1ccc(Br)cc1)NO,24.5%,.,.,.,3.4%,.,
CC[n+]1cccc(Br)c1,3.3%,.,.,.,-3.2%,.,
O=C(Oc1cc(=O)oc2c1c(=O)n1c3c(cccc23)CC1)c1ccc(F)cc1,?,-13.1%,?,-15.1%,0.8%,.,POLI cherry-pick=10.6*
CCOc1ccc(C2=Nn3c(nnc3-c3ccccc3OC)SC2)cc1,20.3%,-12.1%,-0.5%,1.6%,-4.7%,.,
O=C(O)C1Nc2ccc(Br)cc2C2C=CCC12 (centres undefined),?,28.2µM*,1.58µM*,3.16µM*,10µM*,18.3µM*,
O=C(NCCc1ccccc1)c1ccc(CSc2nc3ccncc3n2Cc2ccc(F)cc2)cc1,16.2%,.,12.6%,-9.8%,0.1%,.,
O=C1C=CC(=O)c2c(O)c(CO)c(CO)c(O)c21,3.16µM*,7.94µM*,.,1µM*,3.55µM*,8.19µM*,
Cc1cccc(CC2C(=O)Nc3ccccc32)c1 (centres undefined),-4.7%,.,-1.7%,1.0%,-7.9%,.,
Cc1ccc2c(c1)S/C(=C/c1ccc[n+](C)c1)N2CCO,-12.4%,3.5%,?,-10.5%,-13.6%,.,
Cc1ccc(-c2cc3c(nn2)-c2ccccc2C3=O)cc1,52.2%,1.7%,-0.1%,?,-7.5%,5.8µM*,
c1ccc(-c2noc(-c3ccncc3)n2)nc1,29.0%,9.8%,28.2%,-11.9%,4.2%,18.3µM*,
CCCC[C@H](O)c1ccccc1,.,.,.,.,3.3%[19.4 µM],.,
CSc1ccc(CCNC(=O)c2ccc(-n3c(C)cc4c3CCCC4)cc2)cc1,-6.6%,.,0.1%,-10.1%,-8.4%,.,
O=C(NNC(=O)c1cc(-c2ccncc2)nc2ccccc12)c1ccccc1O,?,-19.2%,.,-8.9%,-17.7%,.,POLI cherry-pick=37.7*
COc1ccc2oc(C(=O)OCC(=O)NCCc3ccccc3)c(C)c2c1,-14.5%,7.9%,.,-13.3%,-14.9%,.,
